Hits are enriched below; roughly 10% of the tested compounds scored in any of these assays.
HP1b binding inh: HTS for Inhibitors of HP1-beta Chromodomain Interactions with Methylated Histone Tails; AID 540317, 2011; Chromobox protein homolog 1 (Homo sapiens), P83916; AlphaScreen HP1-beta / biotin-H3K9me3 peptide binding; Potency, µM (series often up to 114 µM), for inactives: top-dose activity change, negative = inhibition, most hits filed as inhibitors; 390,000 compounds, 0.56% hits; note: potency is the fitted concentration of half-maximal effect; nearly all actives have a fitted effect of over 70% in size
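HP1-beta protein (50 nM final) preincubated 30 min at room temperature with biotinylated H3(1-18)K9me3 peptide (50 nM) in PBS pH 7.4, 0.01% Tween-20, then compound added for 30 min. AlphaScreen streptavidin donor/nickel chelate acceptor beads (10 ug/mL final), 30 min dark, luminescence read.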
G9a block: qHTS Assay for Inhibitors of Histone Lysine Methyltransferase G9a | Histone-lysine N-methyltransferase EHMT2 (Homo sapiens), Q96KQ7 | Potency, µM (highest dose often 102 µM), for the others: at the top dose activity, negative = inhibition, most hits filed as inhibitors | 350,000 compounds, 8.8% hits | G9a H3K9 monomethylation, AlphaScreen, 2 h; note: potency is the fitted concentration of half-maximal effect; % is set by controls: 0 for no effect and ±100 for the full control effect; nearly all actives have a fitted effect of over 75% in size
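AlphaScreen read-out: biotin-H3K9 peptide (500 nM) methylation by 20 nM enzyme with 20 uM SAM, 2 h at room temperature after 15 min compound preincubation; anti-monomethyl H3K9 antibody plus donor/acceptor beads, 10 min dark.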
Six1-Eya2 blk: qHTS Assay for Inhibitors of the Six1/Eya2 Interaction; activity change, % (no concentration beside the values); AID 651725, 2012; AlphaScreen GST-Six1/His-Eya2 binding, biochemical; stronger effect = lower value; Homeobox protein SIX1 (Homo sapiens) + Protein phosphatase EYA2 (Homo sapiens), …; 360,000 compounds, 0.56% hits; in the data active = activity change below about -65%; inconclusive = mostly about -30% to -63%; note: % is set by controls: 0 for no effect and ±100 for the full control effect
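AlphaScreen luminescence read after one hour at 37 °C in darkness. Pin-transferred compounds met GST-Six1 and His-Eya2 protein (5X stock 250 nM/500 nM) plus glutathione donor and Ni-chelate acceptor beads (5X, 50 ug/mL).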
JMJD2A Tudor inh: qHTS Assay for Inhibitors of JMJD2A-Tudor Domain; Lysine-specific demethylase 4A (Homo sapiens), O75164; AlphaScreen JMJD2A-Tudor / H3K4me3 peptide binding; Potency, µM (highest dose often 114 µM), without a hit: top-dose activity change, negative = inhibition, hits mostly inhibitors; 390,000 compounds, 4.4% hits; note: potency is the fitted concentration of half-maximal effect; % is set by controls: 0 for no effect and ±100 for the full control effect; nearly all actives have a fitted effect of over 50% in size
BAZ2B block: qHTS Assay for Inhibitors of BAZ2B; AID 504333, 2011; Potency, µM (highest dose often 114 µM), without a hit: at the highest dose activity change, negative = inhibition, hits mostly inhibitors; 360,000 compounds, 4.4% hits; AlphaScreen BAZ2B-H3K14Ac peptide displacement; Bromodomain adjacent to zinc finger domain protein 2B (Homo sapiens), Q9UIF8; note: potency is the fitted concentration of half-maximal effect; % is set by controls: 0 for no effect and ±100 for the full control effect; nearly all actives have a fitted effect of over 60% in size
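Inhibition is scored as reduced AlphaScreen emission. The BAZ2B/b-H3(5-23)K14Ac complex (50 nM each) in PBS pH 7.4, 0.01% Tween-20 meets compound (up to 110 uM) for 30 min at RT before bead addition.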
CtBP-E1A blk: qHTS Assay for Inhibitors of the CtBP/E1A Interaction. activity change, % (no concentration beside the values). CtBP / adenovirus E1A interaction (AlphaScreen). 340,000 compounds, 0.49% hits. AlphaScreen GST-E1A/His-CtBP binding, 1536-well; stronger effect = lower value. AID 651724, 2012; in the data active = activity change below about -65%; inconclusive = mostly about -30% to -63%; note: % is set by controls: 0 for no effect and ±100 for the full control effect
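Protein mix (5X: 125 nM each GST-E1A, His-CtBP) was incubated with pinned compound 2 h at 37 deg C in dark, in 50 mM Tris pH 8.0 buffer with 300 mM NaCl. Glutathione donor and nickel acceptor beads followed; AlphaScreen signal read after 1 h.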
* hit, by the source's call; ? = inconclusive; · = no result given; ! = not active in a repeat; [ ] = another dose, or the depositor's remark. Unless noted, calls come from the whole dose curve; as a rule, active = well fitted inhibition curve with a large enough effect; inconclusive = small, poorly fitted or top-dose-only effect; inactive = no such curve, though single readings can be large or run the other way.

SMILES | HP1b binding inh | G9a block | Six1-Eya2 blk | JMJD2A Tudor inh | BAZ2B block | CtBP-E1A blk
Cc1cc(C)n(-c2ccc(C(=O)Nc3ccc4c(c3)OCO4)cc2)n1 | 1.1% | -14.2% | -7.2 | -13.2% | -21.7% | -1.4
CN(C)S(=O)(=O)c1cccc(NC(=O)CSc2cccc3cccnc23)c1 | -7.4% | 56.2µM* | -91.4* | ? | 56.2µM* | -91.1*
CCc1ccccc1NC(=O)Cn1nnc2sc3c(c2c1=O)CCC(C(C)(C)C)C3 (centres undefined) | 13.8% | -4.1%[59 µM] | · | -17.9% | -18.1% | ·
COc1ccc(-n2c(=O)c(-c3cc(F)cc(F)c3)nc3cnc(N(C)C)nc32)cc1 | · | -0.9%[0.501 µM] | · | · | · | ·
O=C(N/N=C/C(Cl)=C/c1ccccc1)c1ccco1 | -20.3% | · | -5.4 | -18.9% | -3.6% | ?
CCn1c(=O)n(-c2ccc(F)c(Cl)c2)c(=O)c2sc3ccccc3c21 | 29.0% | 6.0%[59 µM] | · | -4.6% | -11.2% | ·
Nc1ccc(Oc2ccc(Br)cc2)cc1 | ? | -10.2%[59 µM] | -16.6 | ? | 39.8µM* | -1.3
Cc1cc(NC(=O)C2CCN(S(=O)(=O)c3ccc4[nH]c(=O)oc4c3)CC2)ccc1Br | 12.6% | 5.1%[59 µM] | · | -17.3% | -9.4% | ·
Cc1noc(C)c1N=Nc1ccc(Br)cc1C(=O)O | 43.2% | -40.3% | 7.4 | -7.2% | 6.1% | -0.1
O=C(NCC(c1cccs1)N1CCOCC1)c1cc([N+](=O)[O-])ccc1Cl (centres undefined) | 28.1% | 44.7µM* | -9.2 | -4.8% | 9.3% | 0.3
CC(C)(C)OC(=O)N1CCN(C(=O)c2[nH]cnc2C(=O)N[C@@H](Cc2ccccc2)C(=O)OCc2ccccc2)CC1 | 47.2% | · | -10.2 | -19.3% | -1.6%[57.1 µM] | -6.6
CC(C)(C)c1ccc(-c2nnc(SCC(=O)O)n2N)cc1 | 42.5% | 44.7µM* | 1.7 | -10.5% | 1.3% | 10.6
O=C(Nc1nncs1)c1cccnc1Cl | 4.7% | 1.41µM* | 5.8 | -17.7% | -5.1% | 0.9
C/C(=C\C(=O)c1ccc(Cl)cc1)Nc1ccc(N2CCOCC2)cc1 | 37.6% | 1.6% | -1.0 | -6.2% | 0.4% | -0.9
COc1ccc2c(c1)c(C(=O)CN1CCN(c3ccccc3)CC1)c(C)n2C | -6.9% | 35.5µM* | -14.3 | -32.7% | ? | -5.1
O=C1NC(=O)C2C3C=CC(C3)C12 (centres undefined) | · | 9.6%[12.7 µM] | · | · | · | ·
CN(CC(=O)Nc1cccc(F)c1)C(=O)CCCc1c[nH]c2ccccc12 | 24.2% | -7.2%[12.7 µM] | -10.1 | -21.8% | -12.6% | -3.6
C#CCOCCOCCOCCNc1nc(N2CCOCC2)nc(N2CCN(C(=O)CCCCCCCCCCNC(=O)[C@H]([C@@H](C)CC)n3cc(CCCCN=C(N)N)nn3)CC2)n1 | 19.8% | -3.3%[2.33 µM] | 0.6 | -34.3% | ? | -9.0
O=S(=O)(c1ccc(Oc2ccc3c(c2)OCO3)c(S(=O)(=O)N2CCOCC2)c1)N1CCOCC1 | 7.0%[57 µM] | · | · | -30.0%[57.1 µM] | · | ·
Cc1ccc(/C(O)=C2/C(=O)C(=O)N(c3ccccn3)C2c2ccc([N+](=O)[O-])cc2)cc1 (centres undefined) | 6.4% | 70.8µM* | -1.7 | -31.6% | 4.4% | ·
NC(c1csc(Nc2cnccn2)n1)C1CCCCC1 (centres undefined) | · | · | -26.5 | · | · | -70.4*
C[N+]1(C2CCC3CCC2C3O)CCCC1 (centres undefined) | 27.2% | 11.2µM* | 1.8 | 4.1% | 50.1µM* | 4.0
O=C(NC(=O)c1ccccc1)C1=C(N2CCCC2)COC1=O | 29.8% | -11.5%[2.33 µM] | 3.5 | -9.7% | -2.5% | -0.7
CN(CC(=O)Nc1ccc(F)cc1)CC(=O)N1CCc2ccccc21 | 30.4% | 56.2µM* | -4.1 | -8.5% | 2.6% | 2.0
